Reference: PubChem BioAssay (Tox21)
Where “and” joins values, the source holds several entries; their conditions need not be identical. Equal entries are not always repeated. Inconclusive results are not listed. Where a structure was tested more than once in an assay, its records may differ in their call. Calls of active or inactive are those of the source. Unless noted, the call rests on the fitted dose curve; in most records, active means well fitted curve in the direction sought with a large enough effect in the repeat runs; inconclusive means weak or mixed curves; inactive means no such curve, though single readings can be large; an effect the other way counts as inactive or inconclusive.

Assays:
[1] = molecular target: Thyrotropin receptor (Homo sapiens) (UniProt P16473); test: qHTS assay to identify small molecule agonists of the thyroid stimulating hormone receptor (TSHR) signaling pathway (AID 1224843; calls by dose curve; further: nearly all actives have a fitted effect of over 45% in size)
Chain of Thyrotropin receptor (Homo sapiens) (P16473 whole entry, looked up): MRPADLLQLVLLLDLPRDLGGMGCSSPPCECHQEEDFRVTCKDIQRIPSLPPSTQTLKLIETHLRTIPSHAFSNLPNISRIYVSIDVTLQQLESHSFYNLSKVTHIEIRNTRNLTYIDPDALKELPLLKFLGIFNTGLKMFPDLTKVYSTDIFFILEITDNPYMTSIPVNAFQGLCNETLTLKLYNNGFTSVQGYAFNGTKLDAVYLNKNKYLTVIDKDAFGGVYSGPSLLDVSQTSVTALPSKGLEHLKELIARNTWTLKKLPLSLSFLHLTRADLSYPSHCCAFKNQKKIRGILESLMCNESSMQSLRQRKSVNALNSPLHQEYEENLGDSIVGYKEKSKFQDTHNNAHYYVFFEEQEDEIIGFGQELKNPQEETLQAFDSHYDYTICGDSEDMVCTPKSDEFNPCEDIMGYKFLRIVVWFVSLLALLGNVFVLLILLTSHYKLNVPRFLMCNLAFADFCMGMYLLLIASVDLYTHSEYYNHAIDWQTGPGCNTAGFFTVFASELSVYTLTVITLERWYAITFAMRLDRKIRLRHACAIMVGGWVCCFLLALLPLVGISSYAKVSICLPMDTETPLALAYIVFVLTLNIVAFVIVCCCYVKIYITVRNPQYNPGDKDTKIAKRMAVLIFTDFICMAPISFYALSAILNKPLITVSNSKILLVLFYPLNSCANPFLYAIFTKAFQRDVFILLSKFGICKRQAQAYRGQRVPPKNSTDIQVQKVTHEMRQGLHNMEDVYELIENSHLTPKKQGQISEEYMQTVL
In short: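 Agonist-mode screen: TSHR HEK293 cells received test chemicals for half an hour at room temperature, then HTRF cAMP detection reagents for one hour prior to fluorescence measurement. Each chemical ran as a 15-concentration series, triplicated.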

[2] = qHTS assay to identify small molecule agonists of H2AX (AID 1224845; active means well fitted activation curve with a large enough effect in the signal ratio in the repeat runs, not every such curve was filed as active; the % refers to the signal ratio)
In short: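 Wild-type CHO-K1 cells, plated overnight, exposed 3hr at 37C to 15 concentrations (0.76% DMSO final). Lysed, then HTRF anti-pH2AX (S139) cryptate and anti-H2AX-d2 antibodies, 24 hr room temperature; 665/620 nm emission read.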

[3] = qHTS assay to identify small molecule agonists of the hypoxia (HIF-1) signaling pathway (AID 1224846; active means well fitted activation curve with a large enough effect in the signal ratio in the repeat runs, not every such curve was filed as active; the % refers to the signal ratio)
In short: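 In ME-180 cells bearing an HRE-bla construct, 17 h treatment with DMSO-dissolved compounds at 37C was followed by CCF4-AM loading to quantify reporter induction.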

[4] = qHTS assay to identify small molecule agonists of H2AX - cell viability counter screen (AID 1224847; calls by dose curve; further: top concentration of the series differs between compounds; nearly all actives have a fitted effect of over 30% in size)
In short: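 For this counter screen, overnight-attached CHO-K1 cells received test compounds (15 concentrations, 0.76% DMSO final); 3 hr later at 37C, CellTiter-Glo reagent was added and luminescence recorded after 30 min at room temperature.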

[5] = qHTS assay to identify small molecule antagonists of the estrogen related receptor (ERR) signaling pathway from Tox21 library (AID 1224848); further: nearly all actives have a fitted effect of over 50% in size; further: potency means the concentration at half of the fitted maximal effect
In short: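 Quantitative high-throughput format: ERR reporter cells (2,000/well) pre-incubated 6 h, treated 18 h at 37 C with compounds in DMSO alongside positive and negative controls, then read by ONE-Glo luminescence.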

[6] = qHTS RealTime-Glo MT Cell Viability Assay in HepG2 cells - 24 hour (AID 1224867); further: nearly all actives have a fitted effect of over 50% in size
In short: (§1)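 HepG2 suspension premixed with RealTime-Glo reagents is plated at 600 cells per well and left 5 h at 37 C/5% CO2. Compounds in DMSO then go in, and bioluminescence reflecting viable cell number is recorded over 40 h.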

[7] = A CellTox Green Cytotoxicity Assay to monitor cytotoxicity in HEK293 cells - 0 hour (AID 1224869); further: nearly all actives have a fitted effect of over 50% in size
In short: (§2)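 Homogeneous no-lysis format: HEK293 cell suspension mixed with CellTox Green reagent, seeded, incubated 5 h at 37 C/5% CO2, then dosed by pintool with compound in DMSO.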

[8] = qHTS RealTime-Glo MT Cell Viability Assay in HepG2 cells - 40 hour (AID 1224870); further: nearly all actives have a fitted effect of over 50% in size
In short: (§3)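 HepG2 cells (600/well) mixed with RealTime-Glo MT reagent, settled 5 h at 37 C/5% CO2 before compound addition. Nonlytic NanoLuc luminescence from viable-cell prosubstrate reduction read repeatedly during 40 h treatment at 37 C.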

[9] = A CellTox Green Cytotoxicity Assay to monitor cytotoxicity in HEK293 cells - 40 hour (AID 1224871); further: nearly all actives have a fitted effect of over 45% in size
In short: as §2

[10] = qHTS RealTime-Glo MT Cell Viability Assay in HepG2 cells - 8 hour (AID 1224873); further: nearly all actives have a fitted effect of over 55% in size
In short: as §3

[11] = A CellTox Green Cytotoxicity Assay to monitor cytotoxicity in HEK293 cells - 24 hour (AID 1224875); further: nearly all actives have a fitted effect of over 45% in size
In short: as §2

[12] = A CellTox Green Cytotoxicity Assay to monitor cytotoxicity in HepG2 cells - 16 hour (AID 1224876); further: nearly all actives have a fitted effect of over 45% in size
In short: (§4)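 Fluorescent DNA-binding dye, 600 HepG2 cells/well, 5 h preincubation then compound in DMSO; same plates read at 0–40 h, 37 C.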

[13] = qHTS RealTime-Glo MT Cell Viability Assay in HepG2 cells - 32 hour (AID 1224877); further: nearly all actives have a fitted effect of over 55% in size
In short: as §1

[14] = A CellTox Green Cytotoxicity Assay to monitor cytotoxicity in HepG2 cells - 24 hour (AID 1224878); further: nearly all actives have a fitted effect of over 45% in size
In short: as §4

[15] = A CellTox Green Cytotoxicity Assay to monitor cytotoxicity in HepG2 cells - 40 hour (AID 1224879); further: nearly all actives have a fitted effect of over 40% in size
In short: as §4

[16] = qHTS RealTime-Glo MT Cell Viability Assay in HEK293 cells - 32 hour (AID 1224868); further: nearly all actives have a fitted effect of over 50% in size; further: potency means the concentration at half of the fitted maximal effect
In short: (§5)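 Reads taken at 0, 8, 16, 24, 32 and 40 h from the same wells. HEK293 cells (600/well) carried RealTime-Glo reagents from seeding, with compound added after a 5 h settle at 37 C.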

[17] = qHTS RealTime-Glo MT Cell Viability Assay in HEK293 cells - 16 hour (AID 1224872)
In short: as §5

[18] = qHTS RealTime-Glo MT Cell Viability Assay in HEK293 cells - 40 hour (AID 1224874); conditions: RealTime-Glo luminescence; max response: stronger effect = lower value; further: nearly all actives have a fitted effect of over 50% in size; further: potency means the concentration at half of the fitted maximal effect
In short: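 Measured as luminescence from the same continuously cultured HEK293 wells at successive time points (0, 8, 16, 24, 32, 40 h) after compound addition. Reagent present from seeding; dosing at 5 h; incubation 37 C.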

[19] = qHTS assay to identify small molecule agonists of the hypoxia (HIF-1) signaling pathway - cell viability counter screen (AID 1224844; calls by dose curve; further: nearly all actives have a fitted effect of over 50% in size)
In short: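 Same wells as the HIF-1 reporter screen; ME-180 cells carrying HRE-bla, 17 hr treatment at 37C; CellTiter-Glo luminescence read after 30 min at room temperature.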

[20] = qHTS assay to identify small molecule agonists of the estrogen related receptor (ERR) signaling pathway from Tox21 library (AID 1224849; calls by dose curve; further: nearly all actives have a fitted effect of over 15% in size); conditions: ERR reporter cell line, ONE-Glo luciferase, 18 h; at 92.4 µM (top of the series)
In short: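 Reporter cells (ERR, NTP source) treated with Tox21 10K compounds 18 h, 37 C. Readout: ONE-Glo luminescence, 30 min RT.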
On the % scale 0 is the no-effect control and ±100 the full control effect.

CC(C)Oc1ccc2c(=O)c(-c3ccccc3)coc2c1
inactive: Potency [1] | outcome [2] | Potency [3] | Potency [4] | Potency [5] | Potency [6] | Potency [7] | Potency [8] | Potency [9] | Potency [10] | Potency [11] | Potency [12] | Potency [13] | Potency [14] | Potency [15]

CC(=O)CC/C=C(\C)CCC=C(C)C
inactive: Potency [1] | outcome [2] | Potency [3] | Potency [4] | Potency [6] | Potency [16] | Potency [7] | Potency [8] | Potency [9] | Potency [17] | Potency [10] | max response [18] 1.02% and 0.97% | Potency [11] | Potency [12] | Potency [13] | Potency [14] | Potency [15]

CCCCOCCOCCO
inactive: Potency [1] | Potency [19] | Potency [3] | Potency [4] | Potency [6] | Potency [16] | Potency [7] | Potency [8] | Potency [9] | Potency [17] | Potency [10] | max response [18] 0.043% and 0.397% | Potency [11] | Potency [12] | Potency [13] | Potency [14] | Potency [15]

CCCCC(CC)COP(=O)(OCC(CC)CCCC)OCC(CC)CCCC (configuration not stated)
inactive: Potency [1] | Potency [19] | Potency [3] | Potency [4] | Potency [6] | Potency [16] | Potency [7] | Potency [8] | Potency [9] | Potency [17] | Potency [10] | max response [18] -14.5% | Potency [11] | Potency [13] | Potency [14] | Potency [15]

S=C(NC1CCCCC1)NC1CCCCC1
inactive: Potency [1] | outcome [2] | Potency [3] | Potency [4] | activity change, positive = activation [20] -59.4% and -64.8% | Potency [7] | Potency [8] | Potency [9] | Potency [10] | Potency [11] | Potency [12] | Potency [13] | Potency [14] | Potency [15]
active: Potency [16] 15.2 µM and 21.9 µM | Potency [18] 17 µM and 21.9 µM
15.1 µM (active) and inactive: Potency [5]
